The values that follow come from PubChem BioAssay (EPA / NIEHS).

Calls of active or inactive are those of the source. The calls were made as follows: active = hit-call score of the fitted dose curve at least 0.9, where 1 is the maximum; inactive = score below 0.9.

Read-out in test [1]: Tumor necrosis factor receptor superfamily member 6 (Homo sapiens) (UniProt P25445)
Briefly: LTEA_HepaRG_FAS: Life Technologies and Expression Analysis (LTEA) Assay for Fas cell surface death receptor (FAS) using HepaRG (AID 2283447). To be noted: mRNA level, 48 h; actives raise or lower the signal. Put shortly:
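FAS transcript level was measured by TaqMan qRT-PCR against three housekeeping genes after 48 h chemical exposure. Cells were HepaRG, 0.5% DMSO vehicle, with a top concentration of 100 uM and half-log dilutions over eight points, in duplicate.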

Read-out in test [2]: Cyclin D2 (CCND2), CCND2 (gene 894)
In words: LTEA_HepaRG_CCND2: Life Technologies and Expression Analysis (LTEA) Assay for Cyclin D2 (CCND2) using HepaRG (AID 2283449). Particulars: mRNA level, 48 h; actives raise or lower the signal. The procedure, abridged:
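CCND2 transcript levels, quantified by qRT-PCR and normalised to three housekeeping genes, were fitted bidirectionally against 0.5% DMSO. HepaRG cultures were dosed 48 h in duplicate with an 8-point half-log series up to 100 uM.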

Read-out in test [3]: flavin-containing dimethylaniline monooxygenases 3 (FMO3), FMO3 (gene 2328)
In words: LTEA_HepaRG_FMO3: Life Technologies and Expression Analysis (LTEA) Assay for flavin-containing dimethylaniline monooxygenases 3 (FMO3) using HepaRG (AID 2283453). Particulars: mRNA level, 48 h; actives raise or lower the signal. Put shortly:
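Eight-point concentration-response in serum-free HepaRG cultures (top 100 uM, 0.5% DMSO, 48 h). Read-out: FMO3 mRNA level normalized to three endogenous control genes, fitted bidirectionally versus vehicle.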

Read-out in test [4]: Cytochrome P450 (CYP1A1), CYP1A1 (gene 1543)
Briefly: LTEA_HepaRG_CYP1A1: Life Technologies and Expression Analysis (LTEA) Assay for Cytochrome P450 (CYP1A1) using HepaRG (AID 2283454). Particulars: mRNA level, 48 h; actives raise or lower the signal. The procedure, abridged:
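Differentiated human HepaRG cells, after 48 h plating, exposed in duplicate for 48 h in serum-free induction medium to 8 half-log concentrations up to 100 uM in 0.5% DMSO. CYP1A1 mRNA by qRT-PCR, normalized to ACTB/GAPDH/POLR2A; bidirectional fit versus DMSO.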

Read-out in test [5]: CFLAR gene, CFLAR (gene 8837)
Briefly: LTEA_HepaRG_CFLAR: Life Technologies and Expression Analysis (LTEA) Assay for CFLAR gene using HepaRG (AID 2283455). Particulars: mRNA level, 48 h; actives raise or lower the signal. Put shortly:
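Transcript level by qRT-PCR (normalized to ACTB, GAPDH and POLR2A) after 48 h chemical exposure of HepaRG cells, top concentration 100 uM with half-log steps, 0.5% DMSO vehicle, duplicates; fitted bidirectionally against DMSO baseline.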

Read-out in test [6]: Forkhead box O1 (FOXO1), FOXO1 (gene 2308)
In words: LTEA_HepaRG_FOXO1: Life Technologies and Expression Analysis (LTEA) Assay for Forkhead box O1 (FOXO1) using HepaRG (AID 2283456). To be noted: mRNA level, 48 h; actives raise or lower the signal. Put shortly: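 FOXO1 transcript quantified by qRT-PCR after 48 h chemical exposure (top 100 uM, half-log steps, 0.5% DMSO) of HepaRG cells, housekeeping-normalized (ACTB/GAPDH/POLR2A). Changes fitted in both directions relative to vehicle.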

Read-out in test [7]: growth arrest and DNA damage 45 (GADD45A), GADD45A (gene 1647)
In words: LTEA_HepaRG_GADD45A: Life Technologies and Expression Analysis (LTEA) Assay for growth arrest and DNA damage 45 (GADD45A) using HepaRG (AID 2283458). To be noted: mRNA level, 48 h; actives raise or lower the signal. The procedure, abridged:
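HepaRG, 48 h exposure, 8 conc. (top 100 uM, half-log steps), 0.5% DMSO vehicle, duplicates. Read-out: qRT-PCR mRNA level, housekeeping-normalized (ACTB/GAPDH/POLR2A). Curves fit bidirectionally vs DMSO baseline.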

Read-out in test [8]: Forkhead box O3 (FOXO3), FOXO3 (gene 2309)
In words: LTEA_HepaRG_FOXO3: Life Technologies and Expression Analysis (LTEA) Assay for Forkhead box O3 (FOXO3) using HepaRG (AID 2283459). Particulars: mRNA level, 48 h; actives raise or lower the signal. The procedure, abridged: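 FOXO3 transcript measured by qRT-PCR (normalized to ACTB, GAPDH, POLR2A) after 48 h exposure of HepaRG cells in serum-free induction medium. Duplicates, eight half-log concentrations up to 100 uM, 0.5% DMSO; gain or loss fitted against DMSO.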

Read-out in test [9]: ABC Transporter (ABCB1), ABCB1 (gene 5243)
Briefly: LTEA_HepaRG_ABCB1: Life Technologies and Expression Analysis (LTEA) Assay for ABC Transporter (ABCB1) using HepaRG (AID 2283460). Particulars: mRNA level, 48 h; actives raise or lower the signal. Put shortly: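 ABCB1 transcript level measured by TaqMan qRT-PCR against three housekeeping genes after 48 h chemical exposure of differentiated HepaRG cells. Top concentration 100 uM, half-log steps, eight points, 0.5% DMSO vehicle; bidirectional fit relative to DMSO.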

Read-out in test [10]: growth arrest and DNA damage 45 (GADD45B), GADD45B (gene 4616)
Briefly: LTEA_HepaRG_GADD45B: Life Technologies and Expression Analysis (LTEA) Assay for growth arrest and DNA damage 45 (GADD45B) using HepaRG (AID 2283461). To be noted: mRNA level, 48 h; actives raise or lower the signal. The procedure, abridged:
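Differentiated human HepaRG cells in serum-free induction medium exposed 48 h in duplicate to eight concentrations, top 100 uM, half-log steps, 0.5% DMSO. GADD45B mRNA by TaqMan qRT-PCR, normalized to ACTB, GAPDH, POLR2A; bidirectional fit versus DMSO.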

Read-out in test [11]: ABC Transporter (ABCC3), ABCC3 (gene 8714)
Briefly: LTEA_HepaRG_ABCC3: Life Technologies and Expression Analysis (LTEA) Assay for ABC Transporter (ABCC3) using HepaRG (AID 2283462). Particulars: mRNA level, 48 h; actives raise or lower the signal. Put shortly:
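Differentiated human HepaRG cells exposed 48 h in serum-free induction medium, 0.5% DMSO vehicle, 8-point half-log series to 100 uM in duplicate. ABCC3 mRNA by qRT-PCR, normalised to ACTB, GAPDH, POLR2A; bidirectional fit vs DMSO.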

Read-out in test [12]: ABC Transporter (ABCB11), ABCB11 (gene 8647)
Briefly: LTEA_HepaRG_ABCB11: Life Technologies and Expression Analysis (LTEA) Assay for ABC Transporter (ABCB11) using HepaRG (AID 2283463). Particulars: mRNA level, 48 h; actives raise or lower the signal. Put shortly:
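ABCB11 transcript levels quantified by TaqMan qRT-PCR against three housekeeping genes after 48 h chemical exposure of HepaRG cultures. Concentrations up to 100 uM in half-log steps, 0.5% DMSO vehicle; both induction and suppression scored.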

Read-out in test [13]: ABC Transporter (ABCC2), ABCC2 (gene 1244)
In words: LTEA_HepaRG_ABCC2: Life Technologies and Expression Analysis (LTEA) Assay for ABC Transporter (ABCC2) using HepaRG (AID 2283464). Particulars: mRNA level, 48 h; actives raise or lower the signal. The procedure, abridged: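 Differentiated HepaRG cells in serum-free induction medium exposed 48 h to eight half-log concentrations up to 100 uM, 0.5% DMSO, in duplicate. ABCC2 mRNA measured by qRT-PCR (TaqMan, Fluidigm), normalized to ACTB, GAPDH and POLR2A. Fitted in both directions against DMSO.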

Read-out in test [14]: Broad substrate specificity ATP-binding cassette transporter ABCG2 (Homo sapiens) (UniProt Q9UNQ0)
Briefly: LTEA_HepaRG_ABCG2: Life Technologies and Expression Analysis (LTEA) Assay for ABC Transporter (ABCG2) using HepaRG (AID 2283465). To be noted: mRNA level, 48 h; actives raise or lower the signal. The procedure, abridged: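 ABCG2 transcript was quantified by TaqMan qRT-PCR against three housekeeping genes in HepaRG cells. Cells were treated in duplicate for 48 h across an 8-point half-log series up to 100 uM, with 0.5% DMSO vehicle. Gain or loss versus DMSO was fit.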

Read-out in test [15]: ATP-citrate lyase (ACLY), ACLY (gene 47)
Briefly: LTEA_HepaRG_ACLY: Life Technologies and Expression Analysis (LTEA) Assay for ATP-citrate lyase (ACLY) using HepaRG (AID 2283466). Particulars: mRNA level, 48 h; actives raise or lower the signal. The procedure, abridged: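 ACLY mRNA quantified by qRT-PCR on Fluidigm arrays against three housekeeping genes, after 48 h chemical treatment of HepaRG cells (top concentration 100 uM, half-log steps, 0.5% DMSO vehicle). Up- or down-regulation fitted relative to DMSO.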

Read-out in test [16]: Peroxisomal acyl-coenzyme A oxidase 1 (ACOX1) gene, ACOX1 (gene 51)
Briefly: LTEA_HepaRG_ACOX1: Life Technologies and Expression Analysis (LTEA) Assay for Peroxisomal acyl-coenzyme A oxidase 1 (ACOX1) gene using HepaRG (AID 2283467). To be noted: mRNA level, 48 h; actives raise or lower the signal. The procedure, abridged:
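ACOX1 transcript levels were quantified by TaqMan qRT-PCR against three housekeeping genes after 48 h chemical exposure of differentiated human HepaRG cells. Exposure used eight half-log steps topping at 100 uM, 0.5% DMSO vehicle, in duplicate. Bidirectional curve fits were made relative to DMSO.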

Read-out in test [17]: Alkaline Phosphatase, Placental (ALPP) gene, ALPP (gene 250)
Briefly: LTEA_HepaRG_ALPP: Life Technologies and Expression Analysis (LTEA) Assay for Alkaline Phosphatase, Placental (ALPP) gene using HepaRG (AID 2283468). To be noted: mRNA level, 48 h; actives raise or lower the signal. The procedure, abridged:
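HepaRG cells plated 48 h, then exposed in duplicate for 48 h in serum-free induction medium to 8-point half-log series from 100 uM in 0.5% DMSO. ALPP mRNA by TaqMan qRT-PCR, normalized to ACTB/GAPDH/POLR2A; bidirectional fit versus DMSO.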

Read-out in test [18]: Bcl-2 (BAD) gene, BAD (gene 572)
Briefly: LTEA_HepaRG_BAD: Life Technologies and Expression Analysis (LTEA) Assay for Bcl-2 (BAD) gene using HepaRG (AID 2283469). Particulars: mRNA level, 48 h; actives raise or lower the signal. The procedure, abridged: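 Read-out: qRT-PCR of BAD mRNA, normalized to three housekeeping genes. Human HepaRG cultures got 48 h chemical exposure in 0.5% DMSO, duplicate eight-point half-log series topping at 100 uM. Gain or loss of signal fitted versus DMSO vehicle.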

Read-out in test [19]: Bcl-2 (BAX) gene, BAX (gene 581)
In words: LTEA_HepaRG_BAX: Life Technologies and Expression Analysis (LTEA) Assay for Bcl-2 (BAX) gene using HepaRG (AID 2283470). To be noted: mRNA level, 48 h; actives raise or lower the signal. The procedure, abridged: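 qRT-PCR read-out of BAX mRNA, normalized to three housekeeping genes, after 48 h chemical exposure of human HepaRG cells in serum-free induction medium; eight-point half-log series, top 100 uM, 0.5% DMSO vehicle; bidirectional fit versus DMSO.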

The nature of test [20]: CEETOX_H295R_TESTO: CeeTox H295R High-throughput Steroidogenesis Assay for Testosterone (TESTO) (AID 2283457). Particulars: actives raise or lower the signal. Put shortly:
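H295R adrenal cells, passage ≤10, exposed to chemicals for 48 h. Testosterone in medium measured by MTBE extraction and HPLC-MS/MS against a 7-point standard curve. Bidirectional fit versus DMSO; MTT viability checked in the same wells.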

Broad substrate specificity ATP-binding cassette transporter ABCG2 (Homo sapiens), sequence (Q9UNQ0 whole entry, looked up): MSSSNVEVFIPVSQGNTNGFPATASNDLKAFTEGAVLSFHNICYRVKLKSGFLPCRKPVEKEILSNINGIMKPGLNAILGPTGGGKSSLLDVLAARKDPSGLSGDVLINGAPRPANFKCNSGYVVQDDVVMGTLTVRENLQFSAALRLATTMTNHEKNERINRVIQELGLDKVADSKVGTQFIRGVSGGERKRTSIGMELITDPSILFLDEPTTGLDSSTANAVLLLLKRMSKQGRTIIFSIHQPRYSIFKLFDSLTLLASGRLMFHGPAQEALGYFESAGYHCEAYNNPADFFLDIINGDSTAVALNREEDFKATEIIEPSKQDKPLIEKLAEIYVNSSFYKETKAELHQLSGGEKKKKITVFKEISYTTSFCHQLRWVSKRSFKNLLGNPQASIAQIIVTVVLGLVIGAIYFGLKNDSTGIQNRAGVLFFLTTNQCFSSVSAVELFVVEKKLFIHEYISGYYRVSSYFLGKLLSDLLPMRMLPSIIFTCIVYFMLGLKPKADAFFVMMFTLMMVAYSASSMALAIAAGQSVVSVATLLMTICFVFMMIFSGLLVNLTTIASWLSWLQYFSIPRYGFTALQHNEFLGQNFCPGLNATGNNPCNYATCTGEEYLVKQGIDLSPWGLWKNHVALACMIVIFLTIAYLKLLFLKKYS

Consider `O=C(O)C(F)(F)C(F)(F)C(F)(F)C(F)(F)C(F)(F)C(F)(F)F`, for which the result in test [1], in test [2], in test [3], in test [4], in test [5] and in test [6] was inactive. Moreover, the compound was called inactive in [7], in test [8], in test [10], in test [11], in [12] and in test [13]. Also, the outcome in test [14], in test [15], in test [16], in [17], in test [18] and in test [19] was inactive. Also, the AC50 in test [9] was 0.101 µM (active).

Regarding `CN(CCCC(=O)c1cccnc1)N=O`, the call in [20] was inactive.

As for `CC(C)(c1ccccc1)c1ccc(O)c(C(C)(C)c2ccccc2)c1`, the compound was called inactive in test [1], in test [2], in test [5], in [6], in [7] and in test [8]. Further, the compound was called inactive in [10], in test [11], in test [15], in [17], in [18] and in test [19]. Also, the AC50 was 78.2 µM (active) in test [3]; 35.8 µM (active) in test [4]; 22.1 µM (active) in [9]; 43.1 µM (active) in [12]; 12.7 µM (active) in test [13]; 36.2 µM (active) in [14]. For the same compound, the AC50 in test [16] is 50 µM (active).

The AC50 is the concentration giving half of the maximal activity seen.
